# Test results as given in PubChem BioAssay AID1568 (National Center for Advancing Translational Sciences (NCATS), 2009).
# Inconclusive results are not listed. Unmarked numbers belong to inactive results. The source made the active and inactive calls. The call rests on the fitted dose curve; in most records, active means well fitted curve in the direction sought with a large enough effect; inconclusive means small, poorly fitted or top-dose-only effect, or effect the other way, or another doubt; inactive means no such curve, though single readings can be large or run the other way.
# Assay: Cell Viability Secondary Assay to Characterize qHTS Inhibitors of the Interaction of Thyroid Hormone Receptor and Steroid Receptor Coregulator 2
# Details: cell viability counter-screen, qHTS titration; series mostly up to 29.9 µM; activity change, negative = cytotoxicity: at the top concentration
# Excerpt: NIH Molecular Libraries Probe Production Network [MLPCN]
# NIH Chemical Genomics Center [NCGC]
# Assay Provider: R. Kip Guy, St. Jude Children's Research Hospital
# Thyroid receptor (TR) regulates many homeostatic processes including basal metabolism, cardiovascular function, body weight, and lipid trafficking. TR modulators are potential therapeutics for obesity and hyperlipidemias but current thyroid analogs have undesirable side effects, particularly cardiac stimulation. This secondary assay characterized selected actives identified in the qHTS for Inhibitors of the Interaction of Thyroid Hormone Receptor and Steroid Receptor Coregulator 2. The human follicular thyroid carcinoma cell line WRO (kindly provided by Dr. M. D. Ringel) stably expresses TRbeta and a luciferase reporter gene fused to TR response element. The effect of compounds on the viability of these cells was assessed by measuring ATP levels. Compounds that reduce cell viability are likely cytotoxic.
# NCGC Assay Protocol Summary:
# Cells were maintained in RPMI 1640 culture medium supplemented with 10% heat-inactivated FBS, 0.33 mg/ml hygromycin, 0.33 mg/ml geneticin, 50 units/ml penicillin, 50 ug/ml streptomycin. Cells were harvested and resuspended at 330,000 cells/ml in assay medium (50% DMEM 50% F-12 medium without Phenol-Red (Cellgro #16-405-CV), L-glutamine, 10% heat inactivated and charcoal treated FBS, 100 uM non-essential amino acid, 50 units/ml penicillin, 50 ug/ml streptomycin). Cells were dispensed at 10,000 cells/30 ul/well into 384 well plates (Corning 3917) and incubated 12 h at 37 C and 5% CO2. Compounds and T3 (100nM final concentration) were added using a pin tool and plates were incubated 16 h incubation at 37 C and 5% CO2. Following incubation, plates were equilibrated at ambient temperature for 30 min, 20 ul of CellTiter-Glo (Promega) was added and luminescence was detected by an EnVision (PerkinElmer).
Compound,"activity change, negative = cytotoxicity",Potency
Cn1c(=O)[nH]c2nnc(-c3ccc(Cl)c(Cl)c3)nc2c1=O,-11.1%,–
Cc1ccc(-c2nc(S(=O)(=O)c3ccc(F)cc3)c(SCC(=O)NCC3CCCO3)o2)cc1 (stereo not given),9.56%,–
CCOc1ccc(C2=Cc3cc(OC)c(OC)cc3C(=C(Cl)Cl)O2)cc1,-12.9%,–
CC1(C)C(N(O)C(=O)Nc2ccc(Cl)cc2)N(c2ccc(Cl)cc2)C(=O)N1CC(=O)NN (stereo not given),8%,–
Cc1nnc(SCC(=O)Nc2ccc(N(C)C)cc2)[nH]c1=O,-0.944% [at 59.9 µM],–
C=CCNC(=O)/C(C#N)=C/c1c(C)nn(-c2ccc(Cl)cc2)c1Cl,-7.83%,–
O=C(O)/C=C/C(=O)Nc1ccc(SC(F)(F)C(F)(F)C(F)(F)F)cc1,-13.1%,–
CCCCCCN=CC1=C(O)CC(C)(C)CC1=O,-25.6%,–
CCOc1ccc(NC(=O)C(c2ccccn2)N(C(=O)CCl)c2ccc(F)cc2)cc1 (stereo not given),-6.25%,–
N/C(Cc1cccc2ccccc12)=N\OC(=O)c1cccs1,-11.8%,–
CC(=O)c1cccc(NC(=O)COC(=O)c2ccc(S(C)(=O)=O)c([N+](=O)[O-])c2)c1,34.6%,–
Nc1cc(-c2ccncc2)c[nH]c1=O,12.5% [at 26.8 µM],–
O=c1cc(C23CC4CC(CC(C4)C2)C3)[nH][nH]1,-14.5%,–
O=C(/C=C/c1ccco1)NC(=S)Nc1cc(C(F)(F)F)ccc1N1CCOCC1,-20.7%,–
Cc1cc(N=Cc2c(O)ccc3ccccc23)no1,-15.4%,–
CCOc1cc(N2CCOCC2)c(OCC)cc1NC(C)C(=O)N1CCN(CC)CC1 (stereo not given),-2.87%,–
Cc1cccc(Cn2c(C(=O)OC(C)C)cc3c2ccn3C)c1,-28.9%,–
CC(NC(=O)Nc1ccc(O)cc1)(C(F)(F)F)C(F)(F)F,9.82%,–
Cn1c(CCN2CCCCC2)nc2cc(NS(=O)(=O)c3ccc(Cl)cc3)ccc21,-6.48%,–
Nc1cc(N)c(OCC(F)(F)F)cc1OCC(F)(F)F,–,14.1 µM (active)

Compound,"activity change, negative = cytotoxicity",Potency
Cc1cccc(S(=O)(=O)c2cn(Cc3ccccc3)c3cc(N4CCC(C)CC4)c(F)cc3c2=O)c1,11.4% [at 59.9 µM],–
CC1(C)CC(=O)C(N=Nc2cccc(S(=O)(=O)N3CCOCC3)c2)=C(O)C1,-0.603%,–
C=CCSc1nnc2n(-c3ccccc3OC)c(=O)c3c4c(sc3n12)CCC4,-15%,–
CC(=O)NC1N=C(C)N(c2ccccc2)C1=O (stereo not given),1.59%,–
CN1CCc2ccc3c4c2[C@]1(C)Cc1cccc(c1-4)OCO3,–,8.91 µM (active)
O=C(O)C1C2C=CC(O2)C1C(=O)Nc1ccc(S(=O)(=O)N2CCc3ccccc32)cc1 (stereo not given),1.57%,–
CCOc1cc(C(c2c(C)[nH][nH]c2=O)c2c(C)[nH][nH]c2=O)ccc1OC(=O)c1cccc([N+](=O)[O-])c1,-4.08%,–
CN1c2ccccc2C(C)(C)C12C=Nc1c(cc(N3CCOCC3)c3ccccc13)O2 (stereo not given),-10.5%,–
C=CCNC(=O)/C(C#N)=C\c1cc(Cl)c(OCC)c(OC)c1,-23.3%,–
Cc1nc2c3cc(F)ccc3n(Cc3ccccc3F)c2s1,-26.7%,–
CC1=NN(Cc2ccccc2)C(=O)C1,6.13%,–
CCCCOc1ccc(C(=O)CCN2CCOCC2)cc1,-16.3%,–
COc1ccc(C(=O)/C=C/Nc2ccc(S(=O)(=O)Nc3ncccn3)cc2)cc1,-16.8%,–
COc1cc(C(c2c(C)[nH][nH]c2=O)c2c(C)[nH][nH]c2=O)ccc1OC(=O)c1cccc(C)c1,-3.92% [at 59.9 µM],–
Cc1cc(C)cc(OCC(=O)NCCc2nc3ccccc3[nH]2)c1,-5.54% [at 59.9 µM],–
O=C(NNc1cc(N2CCOCC2)nc(N2CCOCC2)n1)c1ccc([N+](=O)[O-])cc1,-11.2%,–
Oc1ccc2ccccc2c1/C=N/c1nc2c(s1)CCCC2,-5.14%,–
COc1ccc(-c2nc(CS(=O)CC(=O)NCc3ccccn3)c(C)o2)cc1 (stereo not given),-17.9%,–
Cc1c(C#N)c(O)n(CCO)c(=O)c1N=Nc1ccc2c(c1)COC2=O,-16%,–
CCOc1cc(C(c2c(C)[nH][nH]c2=O)c2c(C)[nH][nH]c2=O)ccc1OS(=O)(=O)c1ccc(C)cc1,4.22%,–
